{"source": "PubChem BioAssay (NCATS)", "note": "Values joined by “and” are separate entries in the source; they are usually repeats but may differ in a detail not shown here. Equal entries are not always repeated. Records with an inconclusive call do not appear. Active and inactive are the calls of the source. Calls follow the shape of the dose curve; as a rule, active = well fitted curve in the direction sought with a large enough effect in the signal ratio, with a control signal flat; inconclusive = small, poorly fitted or top-dose-only effect, or a change in a side signal; inactive = no such curve, though single readings can be large or run the other way; the % refers to the signal ratio."}
{"target": "Glucocorticoid receptor (Homo sapiens) (UniProt P04150)", "sequence (P04150 whole entry, looked up)": "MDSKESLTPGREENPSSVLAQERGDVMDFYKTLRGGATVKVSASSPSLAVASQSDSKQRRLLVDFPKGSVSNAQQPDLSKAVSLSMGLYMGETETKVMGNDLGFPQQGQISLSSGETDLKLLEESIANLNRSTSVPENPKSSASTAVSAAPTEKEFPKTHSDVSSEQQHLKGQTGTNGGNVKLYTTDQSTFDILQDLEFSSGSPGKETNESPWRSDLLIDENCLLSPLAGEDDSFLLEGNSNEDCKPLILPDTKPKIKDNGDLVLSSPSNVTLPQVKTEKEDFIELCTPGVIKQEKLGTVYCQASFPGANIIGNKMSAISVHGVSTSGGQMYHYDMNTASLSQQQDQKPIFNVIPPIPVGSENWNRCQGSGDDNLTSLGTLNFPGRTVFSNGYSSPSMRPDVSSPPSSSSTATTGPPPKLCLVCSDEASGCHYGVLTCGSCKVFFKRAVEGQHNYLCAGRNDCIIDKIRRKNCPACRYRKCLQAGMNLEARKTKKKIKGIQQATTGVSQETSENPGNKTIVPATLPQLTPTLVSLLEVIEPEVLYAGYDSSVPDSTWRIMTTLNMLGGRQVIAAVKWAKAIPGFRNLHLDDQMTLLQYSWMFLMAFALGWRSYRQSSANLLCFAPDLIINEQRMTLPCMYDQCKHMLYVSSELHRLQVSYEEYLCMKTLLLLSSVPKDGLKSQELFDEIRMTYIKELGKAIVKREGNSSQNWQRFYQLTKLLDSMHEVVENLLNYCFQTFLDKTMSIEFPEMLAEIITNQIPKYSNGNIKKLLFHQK", "experiment": "qHTS assay for small molecule agonists of glucocorticoid receptor signaling (AID 588532)", "settings": "HeLa MMTV-bla, beta-lactamase ratio, agonist, 18 h; active compounds read high; percent of dexamethasone control, DMSO zero", "description": "NIH Chemical Genomics Center [NCGC] U.S. Environmental Protection Agency [EPA] National Institutes of Environmental Health Sciences [NIEHS] National Toxicology Program [NTP] NCGC Assay Overview The Glucocorticoid receptor (GR), a nuclear receptor subfamily member and its natural ligands includes […] etc. The GR is a validated drug target for inflammation. GR ligands such as dexamethasone are clinically available as anti-inflammatory drugs. Glucocorticoids implicate role in carbohydrate, protein and lipid metabolisms and programmed cell death. They are also a component of many chemotherapy regimens for the treatment of leukemias, lymphomas, and myelomas because of their role in the induction of apoptosis.\nNCGC Assay Protocol Summary Using a beta-lactamase reporter-gene under control of glucocorticoid response element (GRE), a cell-based assay [CellSensor MMTV-bla HeLa cell line assay developed by Invitrogen] was used to measure GR ligands signaling. CellSensor MMTV-bla HeLa cells were used with assay medium containing 1% charcoal/dextran treated FBS, 0.1 mM NEAA, 1 mM sodium pyruvate and 25mM HEPES. The assay was performed in clear bottom black Greiner 1536-well plates. Dexamethasone and Mifepristine were used in the screen as agonist and antagonist positive controls respectively. Library compounds were measured for their ability to stimulate the reporter gene activity. Compounds were screened in a titration series in 1536-well format. The fluorescence intensity (405 nm excitation, 460/530 nm emission) was measured using an EnVision plate reader. Data was normalized relative to Dexamethasone control (0.1 uM, 100%), and DMSO only wells (basal, 0%). Concentration-response titration points for each compound were fitted to the Hill equation yielding concentrations of half-maximal stimulation (EC50) and maximal response (efficacy) values. qHTS protocol for GR beta-lactamase assay in agonist mode [Step] [Parameter] [Value] [Description] 1. Reagent; 6 uL; 1500 cells/well 2. Incubation; 37 C for 3-5 hrs 3. Compounds; 23 nL; 0.59 nM to 92 uM 4. Controls (Dexamethasone); 23 nL, - One column with dose response, start 4.6uM, 1:3 dilutions in duplicates - Final concentrations of 0.1 uM and 2 nM in two columns 5. Incubation; 37 C for 18 hrs 6. Detection reagent; 1 uL of CCF4-dye 7. Incubation; RT for 2 hrs 8. Detection; Fluorescence; Envision plate reader"}
{"molecule": "COC(=O)Nc1nc2ccccc2[nH]1", "activation": "-11.7% (inactive)"}
{"molecule": "C=CCBr", "activation": "0.974% (inactive)"}
{"molecule": "ClCC(Cl)CCl", "activation": "-1.49% (inactive) and -1.66% (inactive)"}
{"molecule": "Cc1cccc(C)c1N", "activation": "0.219% (inactive)"}
{"molecule": "Cc1ccccc1[N+](=O)[O-]", "activation": "-7.47% (inactive)"}
{"molecule": "Cc1ccc(N)cc1N", "activation": "-6.12% (inactive) and -1.93% (inactive)"}
{"molecule": "CN(C)C(=O)Nc1ccc(Cl)cc1", "activation": "8.83% (inactive) and -10.8% (inactive)"}
{"molecule": "O=NN1CCCCC1", "activation": "0.249% (inactive)"}
{"molecule": "CCCCCCCCCCCCCl", "activation": "2.7% (inactive)"}
{"molecule": "Oc1cc(Cl)c(Cl)c(Cl)c1", "activation": "5.15% (inactive)"}
{"molecule": "C=CC(=O)OCCO", "activation": "19.7% (inactive)"}
{"molecule": "Nn1cnnc1", "activation": "-5.65% (inactive)"}
{"molecule": "Brc1cccc(-c2ccccc2)c1", "activation": "-4.94% (inactive)"}
{"molecule": "ClCc1ccccn1", "activation": "7.32% (inactive) and 6.72% (inactive)"}
{"molecule": "CCC#N", "activation": "-7.32% (inactive)"}
{"molecule": "CC(C)[N+](=O)[O-]", "activation": "-6.88% (inactive)"}
{"molecule": "C=C(C)CCl", "activation": "15.7% (inactive)"}
{"molecule": "FC(Cl)(Cl)Cl", "activation": "0.534% (inactive)"}
{"molecule": "O=C(Cc1ccccc1)OCc1ccccc1", "activation": "0.186% (inactive)"}
{"molecule": "O=[N+]([O-])c1cccc(CCl)c1", "activation": "5.78% (inactive)"}
{"molecule": "N#CCCCCC#N", "activation": "-2.66% (inactive)"}
{"molecule": "ClCC(Br)CBr", "note": "(stereo not given)", "activation": "-3.35% (inactive)"}
{"molecule": "Cc1ccc([N+](=O)[O-])cc1", "activation": "-2.83% (inactive)"}
{"molecule": "O=C(O)c1cc(Cl)ccc1Cl", "activation": "-4.37% (inactive)"}
{"molecule": "CC(C#N)CCC#N", "note": "(stereo not given)", "activation": "5.21% (inactive)"}
{"molecule": "COC(=O)Nc1cccc(OC(=O)Nc2cccc(C)c2)c1", "activation": "-3.09% (inactive)"}
{"molecule": "O=C(O)C(Br)CBr", "note": "(stereo not given)", "activation": "-2.23% (inactive)"}
{"molecule": "CCC/C=N/O", "activation": "5.99% (inactive)"}
{"molecule": "c1ccc(OCC2CO2)cc1", "note": "(stereo not given)", "activation": "-7.97% (inactive)"}
{"molecule": "O=[N+]([O-])/C=C/c1ccccc1", "activation": "-1.34% (inactive)"}
{"molecule": "CCCCOC(=O)c1ccccc1N", "activation": "-1.38% (inactive)"}
{"molecule": "c1ccc(P(c2ccccc2)c2ccccc2)cc1", "activation": "1.22% (inactive)"}
{"molecule": "ClCCCCl", "activation": "-8% (inactive)"}
{"molecule": "Cc1cc(C)cc(OP(=O)(Oc2cc(C)cc(C)c2)Oc2cc(C)cc(C)c2)c1", "activation": "-3.84% (inactive)"}
{"molecule": "Clc1cc(Cl)c(Cl)c(Cl)c1", "activation": "16.9% (inactive)"}
{"molecule": "C[N+](=O)[O-]", "activation": "-0.802% (inactive)"}
{"molecule": "BrCC(Br)C1CCC(Br)C(Br)C1", "note": "(stereo not given)", "activation": "3.61% (inactive)"}
{"molecule": "Cc1cc(N=Nc2ccccc2C)ccc1N", "activation": "-7.11% (inactive)"}
{"molecule": "ClP(Cl)(Cl)(Cl)Cl", "activation": "-4.5% (inactive)"}
{"molecule": "CCC(Cl)[N+](=O)[O-]", "note": "(stereo not given)", "activation": "-1.58% (inactive)"}
